Here are results for 37 compounds from PubChem BioAssay (NCI).

About 83,000 compounds went through this panel and 20% of them were active in at least one assay; those are over-represented in the sample as a whole.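 Testing used 96-well plates and a 48-hour single-concentration exposure. Example: -40 means 40% of the starting cells died.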 The source made the active and inactive calls. Rule for the calls: active = growth percent below 10; inactive = the rest.

The subject of one test is NCI-H460 lung. The test is described as follows: NCI-60 one-dose screen, 48 h (100 = growth as untreated, 0 = no growth, -100 = all killed). Conditions: 10 µM.
Take `COc1cc(C2CC(c3ccc(C)cc3)=Nc3c(N)nc(N)nc3N2)ccc1Oc1nc(Nc2ccc(F)cc2)nc(N(C)C)n1` (centres undefined): the growth was 37.7% (inactive). On the same count and under the same terms, under `O=c1c2ccccc2nc(COc2ccccc2)n1/N=C/c1ccc(N2CCCC2)cc1` stands 105% (inactive); under `CCN1CCN(c2ccc(NC(=O)Nc3ccc4c(c3F)CCN4c3ccnc(C(=O)NC)c3)cc2C(F)(F)F)CC1`, -87.6% (active). Regarding `O=c1[nH]c2ccccc2cc1CSc1ccc(Nc2nccc(-c3ccc4ccccc4c3)n2)cc1`, the growth was 24.3% (inactive). Still for that read-out and setting: under `O=C(CNc1nc(-c2ccccc2)cs1)Nc1cccc(Cl)c1` stands 44.8% (inactive); under `O=c1[nH]c2ccccc2cc1CSc1ccc(Nc2nccc(-c3ccc(Cl)cc3)n2)cc1`, -59.6% (active); under `O=C1Nc2cc(-c3ccc(NC(=O)c4cccc([N+](=O)[O-])c4)cc3)ccc2/C1=C/c1ccc[nH]1`, 103% (inactive). On the same count and under the same terms, under `COc1ccc(-c2ccc(/C=N/NC(=O)c3[nH]c4ccc(Br)cc4c3-c3ccccc3)o2)cc1` stands 16.8% (inactive); under `CN1CCN(c2ccc(C(=O)/C=C/c3cc(C(F)(F)F)ccc3Cl)cc2)CC1`, -46.6% (active). On the same count and under the same terms, under `COc1ccc(-c2cc(-c3cc(C(=O)c4ccccc4)n4ccc(C)cc34)nc(N)c2C#N)cc1` stands 44.5% (inactive); under `O=C(Nc1ccc(I)cc1)Nc1nc2ccc([N+](=O)[O-])cc2s1`, -72.1% (active); under `CCCCCCCCCCCCCCCCCCCC(=O)NCCc1c[nH]c2ccc(O)cc12`, 101% (inactive).

A further test deals with HOP-92 NSCLC. The description is as above. Conditions: 10 µM.
For the compound `COc1cccc(-c2ccnc(/N=C(\N)Nc3ccc(S(=O)(=O)Nc4nc(C)cc(C)n4)cc3)n2)c1`, the growth was 106% (inactive). The same measure, in the same setting: under `O/N=C(\CSc1nnc(-c2c[nH]c3ccccc23)n1-c1ccccc1)c1ccc(Cl)cc1` stands -8.42% (active); under `COC(=O)c1c(C(=O)OC)c2n(c1C)[C@@H]([C@@H](C)[C@H]1CC[C@H]3[C@@H]4CCC5=CC(=O)CC[C@]5(C)[C@H]4CC[C@]13C)SC2`, 26.3% (inactive). The same measure, in the same setting: under `Cc1ccc(-c2cc(C(=O)N=Nc3c(O)[nH]c4ccc(Br)cc34)c3ccccc3n2)cc1` stands 87.6% (inactive); under `COc1ccc(-c2c(N)c(=O)n(C)c3ccccc23)cc1`, 9.05% (active); under `O=c1cc(-c2ccccc2)oc2cc(OCCCNCc3ccccc3)cc(O)c12`, -9.75% (active). `COc1cccc2nc(Nc3cccc(NC(=O)c4ccc(CN5CCCN(C)CC5)c(C(F)(F)F)c4)c3)ccc12`: the growth was -83.5% (active). Same read-out and setting: under `COc1ccc(-c2cc(-c3cc(C(=O)c4ccc(Br)cc4)n4ccc(C)cc34)nc(N)c2C#N)cc1` stands 87.5% (inactive); under `O=C1CCC(N2Cc3c(NCc4ccc(-c5ccccc5)cc4)cccc3C2=O)C(=O)N1` (centres undefined), 24.3% (inactive); under `COc1ccc(CN2[C@@H](C(=O)NCc3ccc(C(=O)NO)cc3)Cc3c([nH]c4ccccc34)[C@@H]2C2CC2)cc1`, -3.87% (active).

As to `CCOC(=O)c1c(CSc2ccccc2)n(C)c2cc(CN(C)C)c(O)c(CN(C)C)c12`, the growth was 32.5% (inactive). Same read-out and setting: under `CCOC(=O)CNC(=O)CN(Cc1ccccc1)C(=O)[C@@]1(C)CCC[C@]2(C)[C@H]3C[C@H]4C(C(C)C)=C[C@]3(CC[C@H]21)[C@@H]1C(=O)OC(=O)[C@@H]14` stands 74.6% (inactive); under `CC(=O)Nc1ccc(-c2cn(-c3cccc(C(=O)Nc4cc(C(F)(F)F)cc(C(F)(F)F)c4)c3)nn2)cn1`, -52% (active).

With `NS(=O)(=O)c1ccc(N=Nc2c(O)n(CC(=O)Nc3ccccc3Br)c3ccccc23)cc1`, the growth is 38.7% (inactive).

As for `N#Cc1c(Cl)nc(SCc2ccc(F)cc2)nc1-c1ccc(F)cc1`, the growth is 74.8% (inactive). Consider `CN(C)c1ccc(/C=C/C(=O)c2ccc(NC(=O)CN3C(=O)NC(C)(c4ccccc4)C3=O)cc2)cc1` (centres undefined), for which the growth is 65.3% (inactive).

Take `Cc1cc(C)nc(NS(=O)(=O)c2ccc(N/C(N)=N/c3nccc(-c4cccs4)n3)cc2)n1`: the growth is 107% (inactive). The same measure, in the same setting: under `COc1ccc(/C=C/C(=O)c2ccc(N3CCN(C)CC3)cc2)c(C(F)(F)F)c1` stands 46.8% (inactive); under `Clc1ccc(/C=N/Nc2ncnc3sc4c(c23)CCN(Cc2ccccc2)C4)cc1`, -59.6% (active); under `COc1cccc(/C=N/NC(=O)c2ccc3nc(-c4ccc(Cl)cc4)[nH]c3c2)c1O`, -85.2% (active). The same measure, in the same setting: under `COc1ccc(-c2nc(S(=O)(=O)c3ccc(C)cc3)c(S(=O)(=O)CC(=O)N(C)Cc3ccccc3)o2)cc1` stands 27.2% (inactive). `CC1=C2C(=C[C@@](C)(CO)[C@@H]2O)/C(=N\N)[C@](C)(O)C12CC2`: the growth is -22.6% (active). On to `CC(=O)c1ccc(Nc2nc(SC(C)C)nc(-c3ccccc3)c2C#N)cc1`, for which the growth was -15.8% (active). Still for that read-out and setting: under `CCN1CCN(Cc2ccc(NC(=O)c3cccc(-n4cc(-c5ccc(NC(C)=O)nc5)nn4)c3)cc2C(F)(F)F)CC1` stands 72.6% (inactive); under `CC(C)c1ccc(C(=O)Nc2sc3c(c2C(N)=O)CCC(=O)C3=O)cc1`, 127% (inactive); under `COc1cc(C2CC(c3ccc(C)cc3)=Nc3c(N)nc(N)nc3N2)ccc1Oc1nc(Nc2ccc(F)cc2)nc(N(C)C)n1` (centres undefined), 9.32% (active). Still for that read-out and setting: under `O=c1c2ccccc2nc(COc2ccccc2)n1/N=C/c1ccc(N2CCCC2)cc1` stands 75.5% (inactive); under `CCN1CCN(c2ccc(NC(=O)Nc3ccc4c(c3F)CCN4c3ccnc(C(=O)NC)c3)cc2C(F)(F)F)CC1`, 82.3% (inactive). Same read-out and setting: under `O=c1[nH]c2ccccc2cc1CSc1ccc(Nc2nccc(-c3ccc4ccccc4c3)n2)cc1` stands -3.82% (active); under `O=C(CNc1nc(-c2ccccc2)cs1)Nc1cccc(Cl)c1`, -5.42% (active); under `O=c1[nH]c2ccccc2cc1CSc1ccc(Nc2nccc(-c3ccc(Cl)cc3)n2)cc1`, -68.1% (active). Turning to `O=C1Nc2cc(-c3ccc(NC(=O)c4cccc([N+](=O)[O-])c4)cc3)ccc2/C1=C/c1ccc[nH]1`, the growth is 109% (inactive). Still for that read-out and setting: under `COc1ccc(-c2ccc(/C=N/NC(=O)c3[nH]c4ccc(Br)cc4c3-c3ccccc3)o2)cc1` stands 85.9% (inactive); under `CN1CCN(c2ccc(C(=O)/C=C/c3cc(C(F)(F)F)ccc3Cl)cc2)CC1`, -58.9% (active); under `COc1ccc(-c2cc(-c3cc(C(=O)c4ccccc4)n4ccc(C)cc34)nc(N)c2C#N)cc1`, -7.39% (active). Still for that read-out and setting: under `O=C(Nc1ccc(I)cc1)Nc1nc2ccc([N+](=O)[O-])cc2s1` stands -87.9% (active).

For `CCCCCCCCCCCCCCCCCCCC(=O)NCCc1c[nH]c2ccc(O)cc12`, the growth is 148% (inactive).
